Laboratory results taken from ChEMBL document CHEMBL1961873, “Compounds: GSK PKIS; Assays: Nanosyn kinase panel” (2012).

What was measured:
[1] = target: Tyrosine-protein kinase SYK (Homo sapiens) (UniProt P43405); settings: at 1 µM
[2] = target: T1, Tyrosine-protein kinase Tec (Homo sapiens) (UniProt P42680); settings: at 0.1 µM
T1 sequence (whole entry): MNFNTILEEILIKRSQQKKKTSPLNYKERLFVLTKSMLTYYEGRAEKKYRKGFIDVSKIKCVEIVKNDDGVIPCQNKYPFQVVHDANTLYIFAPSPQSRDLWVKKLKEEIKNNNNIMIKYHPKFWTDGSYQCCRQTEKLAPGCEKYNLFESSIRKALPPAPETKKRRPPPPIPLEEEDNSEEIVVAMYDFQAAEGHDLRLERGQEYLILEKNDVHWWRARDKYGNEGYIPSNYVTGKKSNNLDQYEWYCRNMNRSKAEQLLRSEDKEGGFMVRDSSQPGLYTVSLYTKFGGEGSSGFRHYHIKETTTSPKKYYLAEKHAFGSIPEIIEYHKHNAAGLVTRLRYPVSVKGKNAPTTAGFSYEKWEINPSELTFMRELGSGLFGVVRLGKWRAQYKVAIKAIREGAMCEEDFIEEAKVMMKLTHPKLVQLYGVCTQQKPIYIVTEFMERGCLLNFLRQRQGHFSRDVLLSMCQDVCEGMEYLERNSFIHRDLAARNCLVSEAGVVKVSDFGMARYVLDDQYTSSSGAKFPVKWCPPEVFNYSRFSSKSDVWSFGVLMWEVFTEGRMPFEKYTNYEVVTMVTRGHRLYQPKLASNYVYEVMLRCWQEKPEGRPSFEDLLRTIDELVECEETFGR

[3] = target: T1, Tyrosine-protein kinase Tec (Homo sapiens); settings: at 1 µM
[4] = target: Angiopoietin-1 receptor (Homo sapiens) (UniProt Q02763); settings: at 0.1 µM
[5] = target: Angiopoietin-1 receptor (Homo sapiens) (UniProt Q02763); settings: at 1 µM
[6] = target: T2, Non-receptor tyrosine-protein kinase TNK1 (Homo sapiens) (UniProt Q13470); settings: at 0.1 µM
T2 sequence (whole entry): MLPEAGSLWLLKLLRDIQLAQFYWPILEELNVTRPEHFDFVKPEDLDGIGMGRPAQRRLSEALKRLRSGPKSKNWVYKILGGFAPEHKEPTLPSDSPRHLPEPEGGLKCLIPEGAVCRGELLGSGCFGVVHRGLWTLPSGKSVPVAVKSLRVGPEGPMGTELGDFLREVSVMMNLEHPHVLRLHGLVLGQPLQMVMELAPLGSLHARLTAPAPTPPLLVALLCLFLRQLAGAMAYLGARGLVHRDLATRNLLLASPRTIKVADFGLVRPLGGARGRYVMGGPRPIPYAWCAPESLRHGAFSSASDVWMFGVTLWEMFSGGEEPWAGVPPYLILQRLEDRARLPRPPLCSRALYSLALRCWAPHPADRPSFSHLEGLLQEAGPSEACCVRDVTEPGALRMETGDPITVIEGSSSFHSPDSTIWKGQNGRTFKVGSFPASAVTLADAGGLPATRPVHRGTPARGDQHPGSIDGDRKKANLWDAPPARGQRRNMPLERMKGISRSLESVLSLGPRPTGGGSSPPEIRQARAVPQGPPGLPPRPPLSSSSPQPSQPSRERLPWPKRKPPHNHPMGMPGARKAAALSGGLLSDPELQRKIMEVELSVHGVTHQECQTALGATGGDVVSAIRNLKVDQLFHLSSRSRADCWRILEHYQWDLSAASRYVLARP

[7] = target: T2, Non-receptor tyrosine-protein kinase TNK1 (Homo sapiens); settings: at 1 µM
[8] = target: Activated CDC42 kinase 1 (Homo sapiens) (UniProt Q07912); settings: at 0.1 µM
[9] = target: Activated CDC42 kinase 1 (Homo sapiens) (UniProt Q07912); settings: at 1 µM
[10] = target: High affinity nerve growth factor receptor (Homo sapiens) (UniProt P04629); settings: at 0.1 µM
[11] = target: High affinity nerve growth factor receptor (Homo sapiens) (UniProt P04629); settings: at 1 µM
[12] = target: BDNF/NT-3 growth factors receptor (Homo sapiens) (UniProt Q16620); settings: at 0.1 µM
[13] = target: BDNF/NT-3 growth factors receptor (Homo sapiens) (UniProt Q16620); settings: at 1 µM
[14] = target: NT-3 growth factor receptor (Homo sapiens) (UniProt Q16288); settings: at 0.1 µM
[15] = target: NT-3 growth factor receptor (Homo sapiens) (UniProt Q16288); settings: at 1 µM
[16] = target: T3, Tyrosine-protein kinase TXK (Homo sapiens) (UniProt P42681); settings: at 0.1 µM
T3 sequence (whole entry): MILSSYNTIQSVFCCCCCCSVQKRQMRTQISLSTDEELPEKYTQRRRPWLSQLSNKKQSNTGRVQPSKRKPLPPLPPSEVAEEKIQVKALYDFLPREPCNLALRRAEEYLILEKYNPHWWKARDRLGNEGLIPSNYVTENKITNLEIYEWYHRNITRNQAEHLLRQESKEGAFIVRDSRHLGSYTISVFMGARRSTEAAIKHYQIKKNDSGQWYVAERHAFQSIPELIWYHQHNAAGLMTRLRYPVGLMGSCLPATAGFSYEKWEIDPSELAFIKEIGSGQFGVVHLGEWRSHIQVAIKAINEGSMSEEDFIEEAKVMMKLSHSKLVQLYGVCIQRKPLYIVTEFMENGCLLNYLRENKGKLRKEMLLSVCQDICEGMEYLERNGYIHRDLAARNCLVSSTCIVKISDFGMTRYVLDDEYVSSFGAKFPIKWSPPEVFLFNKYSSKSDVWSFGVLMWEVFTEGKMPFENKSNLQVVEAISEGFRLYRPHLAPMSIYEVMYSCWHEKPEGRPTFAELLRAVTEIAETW

[17] = target: T3, Tyrosine-protein kinase TXK (Homo sapiens); settings: at 1 µM
[18] = target: Non-receptor tyrosine-protein kinase TYK2 (Homo sapiens) (UniProt P29597); settings: at 0.1 µM;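 also: each value is a mean of the inhibition readings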
[19] = target: T4, Dual specificity protein kinase TTK (Homo sapiens) (UniProt P33981); settings: at 1 µM;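 also: reported figures are mean TTK inhibition at 1 µM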
T4 sequence (whole entry): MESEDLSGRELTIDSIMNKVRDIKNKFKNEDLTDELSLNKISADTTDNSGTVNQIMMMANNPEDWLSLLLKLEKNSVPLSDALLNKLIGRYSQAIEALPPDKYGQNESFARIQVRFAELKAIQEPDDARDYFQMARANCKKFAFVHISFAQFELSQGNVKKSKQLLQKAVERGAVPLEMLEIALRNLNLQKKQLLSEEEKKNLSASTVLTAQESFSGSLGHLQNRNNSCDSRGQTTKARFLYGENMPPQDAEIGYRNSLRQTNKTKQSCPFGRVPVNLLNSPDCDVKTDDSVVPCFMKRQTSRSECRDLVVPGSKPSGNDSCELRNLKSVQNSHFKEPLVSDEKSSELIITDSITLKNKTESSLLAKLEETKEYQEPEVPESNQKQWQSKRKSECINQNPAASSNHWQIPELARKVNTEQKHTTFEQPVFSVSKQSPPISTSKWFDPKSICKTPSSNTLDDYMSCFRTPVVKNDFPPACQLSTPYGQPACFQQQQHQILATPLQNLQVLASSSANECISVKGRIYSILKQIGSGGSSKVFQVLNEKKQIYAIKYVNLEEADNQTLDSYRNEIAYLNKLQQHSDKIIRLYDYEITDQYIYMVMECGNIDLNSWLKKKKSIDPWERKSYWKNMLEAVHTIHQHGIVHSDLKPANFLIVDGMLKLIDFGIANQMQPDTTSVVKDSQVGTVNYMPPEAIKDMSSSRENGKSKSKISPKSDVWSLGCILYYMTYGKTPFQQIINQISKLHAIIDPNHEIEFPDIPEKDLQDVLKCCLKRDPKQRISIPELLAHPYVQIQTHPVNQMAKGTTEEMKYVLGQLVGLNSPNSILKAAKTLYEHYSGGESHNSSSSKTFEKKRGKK

[20] = target: T5, Aurora kinase A (Homo sapiens) (UniProt O14965); settings: at 0.1 µM;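 also: each reported value is a mean percent inhibition of Aurora-A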
T5 sequence (whole entry): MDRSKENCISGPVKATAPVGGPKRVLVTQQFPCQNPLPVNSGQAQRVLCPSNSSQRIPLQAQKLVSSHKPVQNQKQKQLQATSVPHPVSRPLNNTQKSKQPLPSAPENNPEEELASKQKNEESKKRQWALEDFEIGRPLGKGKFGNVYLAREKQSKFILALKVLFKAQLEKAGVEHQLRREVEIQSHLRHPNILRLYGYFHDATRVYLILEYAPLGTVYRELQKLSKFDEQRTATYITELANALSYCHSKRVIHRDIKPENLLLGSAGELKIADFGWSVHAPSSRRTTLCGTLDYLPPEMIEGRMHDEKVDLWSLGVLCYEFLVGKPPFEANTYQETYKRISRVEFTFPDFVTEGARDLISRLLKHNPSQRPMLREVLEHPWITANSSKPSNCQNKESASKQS

Sequence of High affinity nerve growth factor receptor (Homo sapiens) (P04629 33-796 limits assumed): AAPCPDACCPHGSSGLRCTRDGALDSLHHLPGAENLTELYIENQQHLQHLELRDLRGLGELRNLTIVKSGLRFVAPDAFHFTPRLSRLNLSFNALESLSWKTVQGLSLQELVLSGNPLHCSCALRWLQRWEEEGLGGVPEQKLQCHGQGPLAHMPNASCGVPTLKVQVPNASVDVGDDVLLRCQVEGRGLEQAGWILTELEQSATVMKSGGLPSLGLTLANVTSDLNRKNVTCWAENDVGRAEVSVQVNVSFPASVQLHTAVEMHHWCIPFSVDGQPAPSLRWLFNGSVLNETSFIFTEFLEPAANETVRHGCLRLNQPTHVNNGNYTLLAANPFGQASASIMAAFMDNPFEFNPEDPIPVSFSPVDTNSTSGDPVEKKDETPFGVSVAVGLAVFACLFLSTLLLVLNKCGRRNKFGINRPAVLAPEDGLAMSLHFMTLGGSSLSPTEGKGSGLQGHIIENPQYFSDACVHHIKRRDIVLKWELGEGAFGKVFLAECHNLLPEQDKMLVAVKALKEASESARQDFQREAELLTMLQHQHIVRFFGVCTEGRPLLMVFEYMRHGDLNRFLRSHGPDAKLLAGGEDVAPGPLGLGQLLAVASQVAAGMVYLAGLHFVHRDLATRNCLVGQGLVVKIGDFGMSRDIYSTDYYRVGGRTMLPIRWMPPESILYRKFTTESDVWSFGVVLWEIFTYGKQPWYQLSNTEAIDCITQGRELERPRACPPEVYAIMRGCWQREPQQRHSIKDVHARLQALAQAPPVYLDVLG
Sequence of NT-3 growth factor receptor (Homo sapiens) (Q16288 32-839 limits assumed): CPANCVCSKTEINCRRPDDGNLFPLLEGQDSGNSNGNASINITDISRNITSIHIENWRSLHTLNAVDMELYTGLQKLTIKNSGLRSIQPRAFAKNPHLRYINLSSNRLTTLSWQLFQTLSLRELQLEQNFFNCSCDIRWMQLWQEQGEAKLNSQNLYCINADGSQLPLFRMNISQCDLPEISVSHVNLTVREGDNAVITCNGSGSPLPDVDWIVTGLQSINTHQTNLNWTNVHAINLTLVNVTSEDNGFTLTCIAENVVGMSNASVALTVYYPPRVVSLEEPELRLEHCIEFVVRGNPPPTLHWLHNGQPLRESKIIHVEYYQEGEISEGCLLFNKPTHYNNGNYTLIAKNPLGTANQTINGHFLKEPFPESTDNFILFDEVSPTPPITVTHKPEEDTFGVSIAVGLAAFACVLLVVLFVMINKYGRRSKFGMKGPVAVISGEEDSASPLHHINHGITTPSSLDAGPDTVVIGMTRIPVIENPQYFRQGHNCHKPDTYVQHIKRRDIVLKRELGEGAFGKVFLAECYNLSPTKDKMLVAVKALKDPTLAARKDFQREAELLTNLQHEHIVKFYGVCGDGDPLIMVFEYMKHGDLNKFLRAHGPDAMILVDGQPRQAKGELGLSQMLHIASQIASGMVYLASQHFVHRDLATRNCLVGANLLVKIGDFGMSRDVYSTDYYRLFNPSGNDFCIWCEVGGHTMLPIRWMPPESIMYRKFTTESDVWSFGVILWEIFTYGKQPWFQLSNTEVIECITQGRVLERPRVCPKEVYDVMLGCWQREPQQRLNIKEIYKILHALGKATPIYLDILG
Sequence of Non-receptor tyrosine-protein kinase TYK2 (Homo sapiens) (P29597 whole entry): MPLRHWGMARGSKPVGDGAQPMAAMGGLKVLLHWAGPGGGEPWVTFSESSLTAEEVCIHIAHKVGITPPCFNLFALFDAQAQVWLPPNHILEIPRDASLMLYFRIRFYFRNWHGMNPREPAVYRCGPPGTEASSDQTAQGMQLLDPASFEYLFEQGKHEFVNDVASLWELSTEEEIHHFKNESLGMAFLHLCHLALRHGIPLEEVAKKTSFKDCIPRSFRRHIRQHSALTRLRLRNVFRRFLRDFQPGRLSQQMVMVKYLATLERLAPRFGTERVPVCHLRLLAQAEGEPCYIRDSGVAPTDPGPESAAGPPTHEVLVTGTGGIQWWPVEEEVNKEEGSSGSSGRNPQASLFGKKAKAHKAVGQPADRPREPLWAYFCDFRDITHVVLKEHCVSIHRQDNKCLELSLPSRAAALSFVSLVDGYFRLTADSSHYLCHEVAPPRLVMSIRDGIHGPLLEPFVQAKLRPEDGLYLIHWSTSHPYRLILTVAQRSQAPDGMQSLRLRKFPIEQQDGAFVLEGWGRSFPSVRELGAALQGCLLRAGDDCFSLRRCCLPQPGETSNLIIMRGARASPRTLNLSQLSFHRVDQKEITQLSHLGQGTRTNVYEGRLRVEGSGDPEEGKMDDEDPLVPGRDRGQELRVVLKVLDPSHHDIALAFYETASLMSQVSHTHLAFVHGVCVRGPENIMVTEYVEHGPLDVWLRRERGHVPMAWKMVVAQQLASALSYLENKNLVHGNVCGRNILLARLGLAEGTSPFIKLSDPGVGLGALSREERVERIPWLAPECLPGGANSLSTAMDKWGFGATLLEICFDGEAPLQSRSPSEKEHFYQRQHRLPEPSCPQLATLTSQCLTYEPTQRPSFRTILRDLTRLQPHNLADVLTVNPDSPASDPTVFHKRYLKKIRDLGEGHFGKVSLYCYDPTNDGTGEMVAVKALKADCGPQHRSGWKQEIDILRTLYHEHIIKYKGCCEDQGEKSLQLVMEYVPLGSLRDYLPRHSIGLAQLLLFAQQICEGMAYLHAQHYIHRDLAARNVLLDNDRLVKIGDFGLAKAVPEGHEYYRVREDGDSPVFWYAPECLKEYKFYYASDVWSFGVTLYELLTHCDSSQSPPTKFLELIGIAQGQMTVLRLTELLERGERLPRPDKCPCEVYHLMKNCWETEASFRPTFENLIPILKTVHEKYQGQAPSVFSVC
Sequence of BDNF/NT-3 growth factors receptor (Homo sapiens) (Q16620 32-822 limits assumed): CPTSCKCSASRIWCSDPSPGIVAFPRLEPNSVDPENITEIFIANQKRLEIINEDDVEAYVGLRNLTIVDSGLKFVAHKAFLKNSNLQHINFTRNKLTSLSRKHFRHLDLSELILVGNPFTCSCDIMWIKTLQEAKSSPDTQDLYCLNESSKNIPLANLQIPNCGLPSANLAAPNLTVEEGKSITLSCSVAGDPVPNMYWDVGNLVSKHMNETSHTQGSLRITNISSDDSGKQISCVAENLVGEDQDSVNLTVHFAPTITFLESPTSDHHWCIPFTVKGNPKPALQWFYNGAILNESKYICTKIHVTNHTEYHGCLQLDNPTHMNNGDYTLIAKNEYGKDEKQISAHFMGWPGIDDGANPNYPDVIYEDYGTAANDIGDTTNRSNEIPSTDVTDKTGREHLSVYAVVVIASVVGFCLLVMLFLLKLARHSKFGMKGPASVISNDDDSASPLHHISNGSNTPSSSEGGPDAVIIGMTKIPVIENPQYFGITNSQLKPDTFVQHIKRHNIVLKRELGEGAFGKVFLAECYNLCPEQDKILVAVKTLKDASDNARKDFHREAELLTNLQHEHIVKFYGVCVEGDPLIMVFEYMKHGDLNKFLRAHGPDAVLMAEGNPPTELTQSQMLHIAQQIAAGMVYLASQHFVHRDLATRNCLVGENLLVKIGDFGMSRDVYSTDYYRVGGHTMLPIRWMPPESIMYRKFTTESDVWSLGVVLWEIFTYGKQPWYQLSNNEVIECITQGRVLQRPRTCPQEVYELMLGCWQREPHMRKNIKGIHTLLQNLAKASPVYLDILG
Sequence of Activated CDC42 kinase 1 (Homo sapiens) (Q07912 whole entry, looked up): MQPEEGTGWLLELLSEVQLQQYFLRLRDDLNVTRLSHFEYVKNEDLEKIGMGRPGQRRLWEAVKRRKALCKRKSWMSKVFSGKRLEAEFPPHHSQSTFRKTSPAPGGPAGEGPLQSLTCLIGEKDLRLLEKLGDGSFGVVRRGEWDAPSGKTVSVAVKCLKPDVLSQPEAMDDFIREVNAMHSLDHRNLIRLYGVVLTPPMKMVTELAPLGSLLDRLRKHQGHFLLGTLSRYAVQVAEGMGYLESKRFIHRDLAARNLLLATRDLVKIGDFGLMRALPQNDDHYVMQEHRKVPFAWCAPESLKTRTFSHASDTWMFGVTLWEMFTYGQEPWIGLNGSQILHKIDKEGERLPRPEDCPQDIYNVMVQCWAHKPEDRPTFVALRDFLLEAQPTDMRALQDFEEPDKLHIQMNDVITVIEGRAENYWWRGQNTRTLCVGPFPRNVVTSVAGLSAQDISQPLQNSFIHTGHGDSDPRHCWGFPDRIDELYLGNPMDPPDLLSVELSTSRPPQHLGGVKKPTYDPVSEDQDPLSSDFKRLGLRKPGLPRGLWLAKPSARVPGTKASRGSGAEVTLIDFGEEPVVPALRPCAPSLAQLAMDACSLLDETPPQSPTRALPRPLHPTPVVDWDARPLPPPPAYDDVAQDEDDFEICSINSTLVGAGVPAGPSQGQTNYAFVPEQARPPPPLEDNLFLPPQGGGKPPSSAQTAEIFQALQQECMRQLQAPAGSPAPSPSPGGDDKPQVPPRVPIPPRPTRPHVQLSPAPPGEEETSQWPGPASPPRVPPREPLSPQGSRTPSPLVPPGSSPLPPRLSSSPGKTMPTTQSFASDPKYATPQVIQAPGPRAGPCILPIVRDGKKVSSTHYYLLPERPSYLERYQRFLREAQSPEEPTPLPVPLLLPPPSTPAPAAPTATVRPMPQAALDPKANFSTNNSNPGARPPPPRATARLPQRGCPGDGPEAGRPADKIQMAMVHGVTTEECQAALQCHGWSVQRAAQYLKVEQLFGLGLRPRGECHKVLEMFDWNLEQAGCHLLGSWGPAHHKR

| Compound | inhibition [1] [%] | inhibition [2] [%] | inhibition [3] [%] | inhibition [4] [%] | inhibition [5] [%] | inhibition [6] [%] | inhibition [7] [%] | inhibition [8] [%] | inhibition [9] [%] | inhibition [10] [%] | inhibition [11] [%] | inhibition [12] [%] | inhibition [13] [%] | inhibition [14] [%] | inhibition [15] [%] | inhibition [16] [%] | inhibition [17] [%] | inhibition [18] [%] | inhibition [19] [%] | inhibition [20] [%] |
| --- | --- | --- | --- | --- | --- | --- | --- | --- | --- | --- | --- | --- | --- | --- | --- | --- | --- | --- | --- | --- |
| Nc1nccc(C#Cc2cncnc2Nc2ccc(OCc3cccc(F)c3)c(Cl)c2)n1 | -0.63 | 5.34 | 13.6 | 4.38 | 3.5 | 5.1 | 8.89 | 1.73 | 3.21 | 4.45 | 9.29 | 3.48 | 11.3 | 2.67 | 9.94 | 3.85 | 8.58 | -3.29 | 14.2 | 1.06 |
| [O-][S+]1CCN(Cc2ccc(-c3ccc4ncnc(Nc5ccc(OCc6ccccc6)c(Cl)c5)c4c3)o2)CC1 | 0 | -0.94 | 1.06 | 0.37 | 1.08 | -0.33 | 9.61 | 0.09 | -0.42 | 1.88 | 3.75 | 1.6 | 2.14 | 0.66 | 0.36 | 0.16 | 2.65 | -1.17 | 8.12 | 1.75 |
| CCOc1nccc2c1nc(-c1nonc1N)n2CC | 1.57 | 3.96 | 5.87 | 2.25 | 8.59 | 2.63 | 20.1 | 3.04 | 7.54 | -1.22 | 3.61 | -0.99 | 5.51 | 1.31 | 5.16 | 4.89 | 5.69 | -0.93 | 6.96 | 0.6 |
| O=S(=O)(CCOCc1ccc(-c2ccc3ncnc(Nc4ccc(OCc5cccc(F)c5)c(Cl)c4)c3c2)o1)c1ccccc1 | 1.2 | 0.41 | 0.9 | 3.25 | 2.48 | 1.59 | 5.35 | -0.03 | -0.95 | -0.1 | 3.9 | 2.42 | 2.72 | 0.35 | 0.31 | -0.26 | 2.63 | -3.63 | 11 | 1.6 |
| CC(C)c1ccc2c(c1)NC(=O)/C2=N/Nc1ccc(S(N)(=O)=O)cc1 | 1.53 | 1.22 | 3.98 | 1.55 | 3.02 | 2.2 | 9.9 | 0.13 | 4.69 | 3.96 | 26.1 | 4.87 | 31.5 | 7.71 | 34.9 | 1.51 | 3.5 | 0.63 | 3.55 | 1.5 |
| NS(=O)(=O)c1ccc(NC=C2C(=O)Nc3ccc4ncsc4c32)cc1 | 3.68 | 5.73 | 22.4 | 1.88 | 19.6 | 15.6 | 53.1 | 1.41 | 9.93 | 15.9 | 68.8 | 31.8 | 80.2 | 35.6 | 84.6 | 4.55 | 17.2 | 11 | 75.5 | 34.6 |
| CC(C)c1ccc(Nc2nccc(-c3cnn4ncccc34)n2)cc1 | 9.02 | 2.28 | 7.14 | 2.92 | 4.32 | 5.68 | 49.3 | 0.39 | 2.14 | 3.65 | 7.94 | 2.01 | 6.18 | 3.36 | 9.1 | 1.69 | 3.04 | -0.82 | 22.2 | 6.2 |
| COc1ccc2ncnc(Nc3ccc(OCc4ccccc4)cc3)c2c1 | -1.05 | 2.8 | 4.49 | 2.79 | 5.45 | 2.34 | 12.3 | 0.68 | 1.66 | 0.33 | 1.61 | 2.59 | 2.63 | -0.03 | 0.85 | 2.73 | 3.98 | -2.4 | 4.18 | 1.97 |
| Cc1nc(-c2ccccc2)n2nc(NCCCN3CCOCC3)ncc12 | 3.52 | 2.69 | 3.32 | 4.19 | 5.74 | 1.98 | 2.53 | 0.58 | 1.15 | 0.31 | 5.06 | 1.8 | 3.5 | 2.73 | 2.25 | 4.46 | 3.59 | -3.48 | 5.84 | 3.52 |
| CN(C)C(=O)O[C@@H]1CN[C@@H](C#Cc2cc3ncnc(Nc4ccc(OCc5cccc(F)c5)c(Cl)c4)c3s2)C1 | 0.74 | 2.88 | 6.39 | 1.52 | 4.73 | 0.44 | 8.64 | -0.35 | -0.22 | -3.09 | -4.24 | -0.65 | -0.85 | 2.82 | 0.46 | 2.85 | 5.35 | 1.84 | 4.98 | 1.79 |
| COc1cc2ncnc(Nc3ccc(C)c(O)c3)c2cc1OC | 0.27 | 11.1 | 36.6 | 3.58 | 17.7 | 5.34 | 23.8 | 1.4 | 5.7 | 1.85 | 2.17 | 3.65 | 6.25 | 1.67 | 7.05 | 8.65 | 29.5 | -5.98 | 7.27 | 2.56 |
| c1ccc(Cc2nc3ccc(Nc4ncnc5ccccc45)cc3[nH]2)cc1 | -0.79 | 4.4 | 8.08 | 2.5 | 5.58 | 1.92 | 11.4 | 1.45 | 3.26 | 2.77 | 0.18 | 2.44 | 3.35 | -0.16 | 2.9 | 2.03 | 4.47 | -9.76 | 19 | 2.6 |
